# In the supplement of paper PMC12282887:
# ± gives the standard deviation of the averaged measurements.
# Test system: E. coli BW25113 marRABp lux reporter
# Assay: promoter activity interaction Z-score (Lux/OD deviation from empty-vector control); higher = stronger promoter induction by the compound
# Method: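 E. coli BW25113 (wild type or ΔmarA/ΔsoxS/Δrob) carrying pTU175 luxCDABE promoter reporters was grown in LB in 384-well plates at 37°C with each of 94 compounds at 4 two-fold concentrations, in biological duplicates. Luminescence and OD600 were read every 30 min for 12 h and integrated as AUC over 8 h (0-8 h WT, 1-9 h mutants). Lux AUC was divided by OD AUC; the interaction score is the residual of a Huber robust fit of each promoter against the empty-vector control, then Z-transformed per promoter.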
smiles,measurement,setting,value
CN(C)[C@@H]1C(O)=C(C(N)=O)C(=O)[C@@]2(O)C(O)=C3C(=O)c4c(O)cccc4[C@@](C)(O)[C@H]3C[C@@H]12 [Tetracycline],promoter activity interaction Z-score,"0.056 µg/ml, genetic background: wild type",0.665 ± 0.88
same,promoter activity interaction Z-score,"0.056 µg/ml, genetic background: ΔmarA",1.07 ± 0.1
same,promoter activity interaction Z-score,"0.056 µg/ml, genetic background: Δrob",0.256 ± 0.36
same,promoter activity interaction Z-score,"0.056 µg/ml, genetic background: ΔsoxS",0.136 ± 0.061
same,promoter activity interaction Z-score,"0.11 µg/ml, genetic background: wild type",2.13 ± 0.84
same,promoter activity interaction Z-score,"0.11 µg/ml, genetic background: ΔmarA",1.76 ± 0.44
same,promoter activity interaction Z-score,"0.11 µg/ml, genetic background: Δrob",0.771 ± 0.16
same,promoter activity interaction Z-score,"0.11 µg/ml, genetic background: ΔsoxS",1.22 ± 0.7
same,promoter activity interaction Z-score,"0.22 µg/ml, genetic background: wild type",2.83 ± 0.4
same,promoter activity interaction Z-score,"0.22 µg/ml, genetic background: ΔmarA",3.06 ± 0.18
same,promoter activity interaction Z-score,"0.22 µg/ml, genetic background: Δrob",1.16 ± 0.43
same,promoter activity interaction Z-score,"0.22 µg/ml, genetic background: ΔsoxS",2.13 ± 0.087
same,promoter activity interaction Z-score,"0.44 µg/ml, genetic background: wild type",2.24 ± 1
same,promoter activity interaction Z-score,"0.44 µg/ml, genetic background: ΔmarA",0.451 ± 0.1
same,promoter activity interaction Z-score,"0.44 µg/ml, genetic background: Δrob",0.992 ± 0.29
same,promoter activity interaction Z-score,"0.44 µg/ml, genetic background: ΔsoxS",2.56
CO[C@H]1/C=C/O[C@@]2(C)Oc3c(C)c(O)c4c(O)c(c(/C=N/N5CCN(C)CC5)c(O)c4c3C2=O)NC(=O)/C(C)=C\C=C\[C@H](C)[C@H](O)[C@@H](C)[C@@H](O)[C@@H](C)[C@H](OC(C)=O)[C@@H]1C [Rifampicin],promoter activity interaction Z-score,"1 µg/ml, genetic background: wild type",-0.547 ± 0.12
same,promoter activity interaction Z-score,"1 µg/ml, genetic background: ΔmarA",-0.978 ± 0.48
same,promoter activity interaction Z-score,"1 µg/ml, genetic background: Δrob",-0.432 ± 0.12
same,promoter activity interaction Z-score,"1 µg/ml, genetic background: ΔsoxS",-0.415 ± 0.079
same,promoter activity interaction Z-score,"2.1 µg/ml, genetic background: wild type",-0.461 ± 0.4
same,promoter activity interaction Z-score,"2.1 µg/ml, genetic background: ΔmarA",-1.18 ± 0.22
same,promoter activity interaction Z-score,"2.1 µg/ml, genetic background: Δrob",-0.469 ± 0.39
same,promoter activity interaction Z-score,"2.1 µg/ml, genetic background: ΔsoxS",-0.423 ± 0.032
same,promoter activity interaction Z-score,"4.1 µg/ml, genetic background: wild type",-1.1 ± 0.31
same,promoter activity interaction Z-score,"4.1 µg/ml, genetic background: ΔmarA",-1.23 ± 0.38
same,promoter activity interaction Z-score,"4.1 µg/ml, genetic background: Δrob",-0.719 ± 0.14
same,promoter activity interaction Z-score,"4.1 µg/ml, genetic background: ΔsoxS",-0.7557 ± 0.006
Cn1c(=O)c2c(ncn2C)n(C)c1=O [Caffeine],promoter activity interaction Z-score,"24.3 µg/ml, genetic background: wild type",0.925 ± 0.19
same,promoter activity interaction Z-score,"24.3 µg/ml, genetic background: ΔmarA",1.52 ± 0.3
same,promoter activity interaction Z-score,"24.3 µg/ml, genetic background: Δrob",0.0874 ± 0.094
same,promoter activity interaction Z-score,"24.3 µg/ml, genetic background: ΔsoxS",0.874 ± 0.41
same,promoter activity interaction Z-score,"48.5 µg/ml, genetic background: wild type",1.58 ± 0.15
same,promoter activity interaction Z-score,"48.5 µg/ml, genetic background: ΔmarA",1.47 ± 0.32
same,promoter activity interaction Z-score,"48.5 µg/ml, genetic background: Δrob",-0.0293 ± 0.12
same,promoter activity interaction Z-score,"48.5 µg/ml, genetic background: ΔsoxS",1.28 ± 0.27
same,promoter activity interaction Z-score,"97.1 µg/ml, genetic background: wild type",1.63 ± 0.018
same,promoter activity interaction Z-score,"97.1 µg/ml, genetic background: ΔmarA",2.83 ± 0.69
same,promoter activity interaction Z-score,"97.1 µg/ml, genetic background: Δrob",0.0326 ± 0.04
same,promoter activity interaction Z-score,"97.1 µg/ml, genetic background: ΔsoxS",1.55 ± 0.65
same,promoter activity interaction Z-score,"194.2 µg/ml, genetic background: wild type",3.65 ± 0.97
same,promoter activity interaction Z-score,"194.2 µg/ml, genetic background: ΔmarA",4.03 ± 0.93
same,promoter activity interaction Z-score,"194.2 µg/ml, genetic background: Δrob",0.103 ± 0.13
same,promoter activity interaction Z-score,"194.2 µg/ml, genetic background: ΔsoxS",2.91 ± 1.6
